Out of some 53,000 sequences screened, about 3,700 (7%) were called active.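 The calls were made as follows: active = gene knockdowns whose robust z-score for IL-1 alpha signal is at least 2 or at most -2, so actives lie on both sides; inactive = the rest.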 Many of the other results were omitted from the sample, so actives are more common in it than they were.
Experiment: Components of the Cytosolic LPS Sensing Pathway: Gene Identification via Genome-wide siRNA Screen;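 also: robust z of the log signal after scaling to non-targeting control siRNA wells of the plate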
Conditions: RAW264.7 macrophages, IL-1a HTRF, actives lie on both sides, screened at 100 nM (by protocol), cells primed 5 h with Pam3CSK4 first
Procedure, shortened: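 Read-out: IL-1a HTRF on supernatant, divided by plate negative-control median ×100, log-transformed and converted to robust z-score. Cells were RAW264.7 given 100 nM siRNA, Pam3CSK4-primed 5 hours, then LipidA-transfected 24 hour.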

z-score, inactive:
GGGAUCCAUCCUUAUUGUUTT against Ybx2 -0.101
GGGAUCCCGCAAAAUCAGATT against Osm 0.63
GCAGUGUAAUGUGGCCUACTT against Rorc 0.682
GGUCACAAUGGUUUAAGGATT against Tacr1 -0.943
GGCUGCACAAAACGAGAUCTT against Tcirg1 -0.0738
CCUCAAUGAAGACCCAUUATT against Kif1b -1.35
CGCCUUCAUAAUGUAGUUGTT against Defb37 0.601
GGAGAAUUACGGUGCCAACTT against Ncoa3 -0.354
UUCAUGUAGGUCUACUAUUTT against Olfr203 -0.104
GCCAAGGUUAUCAUGAAUGTT against F13a1 -0.141
GCCAACCAAAACCUAAGCATT against Gjc1 -1.44
GGUUUUAAGUUCUAGGGAATT against Olfr1288 -0.599
GGUUAAAUGUCGUUUAUACTT against Rasa3 0.308
CCGUGAUAACAACAUUUGUTT against Olfr750 -0.833
AAUAAAAGUGUCCUCUGUGTT against Olfr242 0.202
CGGCACCAGUGUUCUAUUGTT against Ddi2 1.91
GGAAAGAGGGAAACUAAUUTT against Abhd17a -0.694
GGCCUUAGUAUUCUGCCUCTT against Nuak1 0.395
GGGCAUGUGAUAGAACAAUTT against Stoml1 -0.701
GCGGAAAUCUAAUUGCUUGTT against Kat5 -0.0418
GCUUUUGAUCCACAGAUUUTT against Prss33 0.372
CCAUUCCUUAAAAGAGCAUTT against Lce1g 1.07
GGAAAGAAAAAUGAAGCUUTT against Tmem167b -0.548
GGAGAUCAUGCUCAAGAACTT against Dgke 0.176
GGCAUCUCUCCAAUAACCUTT against Fbxw2 -1.2
CGUCUGUCAGAAACUACACTT against Atrnl1 0.864
GCUGGAGAACCUCCCUAAATT against Mrps33 1.14
GUGCCUUUGUGGUCUUCCUTT against Tmem179 -1.16
GGCACACUUAAGUAAAAGUTT against Kras -0.542
CGGCAACCGGCACUAUAAATT against Pnoc 0.231
GGCAGUAUGAGAGGUAUUUTT against Entpd7 0.345
GGUACGAGAACAACUGACUTT against Acot3 0.269
CCACUAUGGCGACCAGAUUTT against Mfap2 0.0375
GCAUUCGAAAUGAAGAUAATT against Dnajb1 -1.75
GCAAAACCCAACAACUCUGTT against Lig3 1.05
CGGUCUUCCCGUGGUUCAATT against Gm5114 -0.992
GGUGCCGAACGUGUAAUUATT against Rarb 0.936
CCACGUGUCUUAGAAUUAATT against Gas1 1.67
GGGAUCAAAACAUACUGUGTT against Klra4 0.0891
CUCUAUCUCAUUGCAGUCCTT against Olfr671 -0.0809
CCAGAUGCUAUGCUAGGGATT against Clec4a1 -0.0541
GGCUUUUGACUUUACCCUATT against Acy3 -1.3
GCUGGCUUUAAAAAUAUCUTT against Nt5dc3 0.174
GGCUAUACCCUGAAAUAUUTT against Slitrk4 -0.00892
CCCUCCGAAAAUUUUUCUGTT against Defb14 -0.363
GGAAGGUCAUGUGAAUAUCTT against A930002I21Rik -1.6
GCUAUGACUUCAACGACUATT against Pcsk4 -0.309
GGUACUUUUAUCUUAGCUATT against Paral1 0.0889
GGAGACUAUUACCAUACUGTT against P4ha2 -0.991
GGUGGACCUGAAACGUAGCTT against Inhbb 0.878
GGAGCAUUGCUCUUCUUCATT against Get4 -0.073
UUACUGGUUGCUGUUGUGGTT against Alyref 1.35
GGUAAUGGGAGCUAGUUUATT against 6330549D23Rik -0.259
GGAGUGUGCCCUGAAAGAUTT against Psrc1 -0.215
GGUCCUUAACCGCUAUGCATT against Esrp2 0.294
GAAAGGAAAGCUAGCCAUGTT against Gm5622 0.614

z-score, active:
GGUCCAAAAGUUGUUUCAATT against Oga 3.12
GGGAAUCGGACCAACUUACTT against Adssl1 3.64
GGGUAUUCUGUGUGUUACUTT against Hsd3b1 2.06
GGAAUUCAUUGCUAUUAUGTT against Cetn3 2.12
GGGCCAAUAAAGAGGACAGTT against Aanat 2.38
CCGCUUUUGUCAAGUUUUCTT against Asap1 2.65
GGAUAACUGUAACAGCCCGTT against Ly6g6c -2.12
GGAAGAGGAAAUCACCACATT against Clec11a -2.16
GGAACAAUUGUUCCUGUGATT against Kcne1 -2.04
GGACUUAAAAGAGGAGAUCTT against 4933434E20Rik 3.73
GGAGGAAGAAGACUCAGAATT against Prkag2 3.46
GGCCAUUUCUAUGAAAUUATT against Olfr1016 -2
GGAGGUCAAAGUAAACUGGTT against Tial1 2.2

Source: PubChem BioAssay AID1508600 (Functional Genomics Laboratory (NCATS/FGL), 2020)
